Assay outcomes (PubChem BioAssay)
Hits are enriched below; roughly 10% of the tested compounds scored in any of these assays.
GLS inh – qHTS for Inhibitors of Glutaminase (GLS); actives 0.21% (n = 410,000); GLS enzymatic activity, qHTS titration; Potency, µM (doses to about 45.5 µM), inactives show at the top dose activity change, negative = inhibition, most hits filed as inhibitors; Glutaminase kidney isoform, mitochondrial (Homo sapiens), O94925; also: % is scaled to controls: 0 for no effect and ±100 for the full control effect
Target sequence (O94925 whole entry, looked up, canonical isoform): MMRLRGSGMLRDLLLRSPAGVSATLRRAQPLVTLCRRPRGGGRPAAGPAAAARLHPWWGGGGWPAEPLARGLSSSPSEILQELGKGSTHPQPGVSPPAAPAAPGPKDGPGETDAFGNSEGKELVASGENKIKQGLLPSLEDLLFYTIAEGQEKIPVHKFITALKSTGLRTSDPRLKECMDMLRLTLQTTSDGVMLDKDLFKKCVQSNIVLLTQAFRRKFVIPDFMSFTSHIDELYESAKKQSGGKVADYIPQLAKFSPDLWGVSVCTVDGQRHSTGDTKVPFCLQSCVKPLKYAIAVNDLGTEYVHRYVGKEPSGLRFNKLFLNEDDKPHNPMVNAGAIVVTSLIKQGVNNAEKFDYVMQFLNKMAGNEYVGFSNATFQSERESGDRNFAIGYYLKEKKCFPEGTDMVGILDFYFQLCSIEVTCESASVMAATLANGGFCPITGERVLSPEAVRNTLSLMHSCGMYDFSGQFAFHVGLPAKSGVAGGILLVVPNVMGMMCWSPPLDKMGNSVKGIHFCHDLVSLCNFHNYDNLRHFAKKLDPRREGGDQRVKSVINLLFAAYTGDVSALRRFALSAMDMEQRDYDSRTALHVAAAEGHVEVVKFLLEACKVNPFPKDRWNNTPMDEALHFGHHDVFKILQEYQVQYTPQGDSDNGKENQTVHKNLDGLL
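hKGA; 45 mM KH2PO4 pH 8.2 + 0.02% Tween-20; cpd via pin tool; 1 mM Gln soln; GluOx/HRP/Amplex Red; RT 30 min; fluor. t0 & final.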
JMJD2A Tudor – qHTS Assay for Inhibitors of JMJD2A-Tudor Domain | Lysine-specific demethylase 4A (Homo sapiens), O75164 | AlphaScreen JMJD2A-Tudor / H3K4me3 peptide binding | Potency, µM (series often up to 114 µM), inactives show at the top dose activity change, negative = inhibition, hits mostly inhibitors | actives 4.4% (n = 390,000); also: % is scaled to controls: 0 for no effect and ±100 for the full control effect; nearly all actives have a fitted effect of over 50% in size
G9a inh – qHTS Assay for Inhibitors of Histone Lysine Methyltransferase G9a | Histone-lysine N-methyltransferase EHMT2 (Homo sapiens), Q96KQ7 | G9a H3K9 monomethylation, AlphaScreen, 2 h | Potency, µM (titrated, usually from 102 µM), for the others: at the top dose activity, negative = inhibition, usual class: inhibitors | actives 8.8% (n = 350,000) | AID 504332, 2011; also: % is scaled to controls: 0 for no effect and ±100 for the full control effect; nearly all actives have a fitted effect of over 75% in size
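Methyltransferase reactions run at room temperature for 2 h (20 nM enzyme, 500 nM biotin-H3K9 peptide, 20 uM SAM) after a 15 min compound preincubation; product detected by AlphaScreen beads and anti-H3K9me1 antibody.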
HP1b chromo inh – HTS for Inhibitors of HP1-beta Chromodomain Interactions with Methylated Histone Tails; AlphaScreen HP1-beta / biotin-H3K9me3 peptide binding; Potency, µM (titrated, usually from 114 µM), without a hit: at the top dose activity change, negative = inhibition, actives largely listed as inhibitors; actives 0.56% (n = 390,000); AID 540317, 2011; also: nearly all actives have a fitted effect of over 70% in size
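AlphaScreen: HP1-beta (50 nM) preformed 30 min with biotin-H3(1-18)K9me3 peptide (50 nM) in PBS pH 7.4, 0.01% Tween-20. Compound added for 30 min at RT, then streptavidin donor/nickel chelate acceptor beads (10 ug/mL) for 30 min.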
BAZ2B block – qHTS Assay for Inhibitors of BAZ2B; AID 504333, 2011; Potency, µM (series often up to 114 µM), inactives show top-dose activity change, negative = inhibition, actives largely listed as inhibitors; actives 4.4% (n = 360,000); AlphaScreen BAZ2B-H3K14Ac peptide displacement; also: % is scaled to controls: 0 for no effect and ±100 for the full control effect; nearly all actives have a fitted effect of over 60% in size
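AlphaScreen displacement: compounds (up to 110uM) incubated 30 min at room temperature with a preformed 50 nM BAZ2B/50 nM biotinylated H3K14Ac peptide complex in PBS pH 7.4 with Tween-20. Donor and acceptor beads at 10 ug/mL final added, 20 min light-protected before reading.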
L3MBTL1 inh – qHTS Assay for the Inhibitors of L3MBTL1 | Lethal(3)malignant brain tumor-like protein 1 (Homo sapiens), Q9Y468 | AlphaScreen L3MBTL1–H3K9me1 peptide binding | Potency, µM (series often up to 57.1 µM), inactives show top-dose activity, negative = inhibition, most hits filed as inhibitors | actives 0.66% (n = 230,000) | AID 485360, 2010; also: % is scaled to controls: 0 for no effect and ±100 for the full control effect; nearly all actives have a fitted effect of over 60% in size
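L3MBTL1 50 nM + b-AHA-H3(1-15)K9me1 75 nM, 30 min RT; compound added, 30 min RT; streptavidin donor/Ni-chelate acceptor beads 10 ug/mL each final, 30 min RT dark; AlphaScreen read.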
* = called active by the depositor; ! = not confirmed by another sample; [ ] = another dose, or the depositor's remark. Calls follow the shape of the dose curve; as a rule, active = well fitted curve in the direction sought with a large enough effect; inconclusive = small, poorly fitted or top-dose-only effect, or another doubt; inactive = no such curve, though single readings can be large; an effect the other way counts as inactive or inconclusive. Potency is read from the fitted curve at half-maximal effect.

What do the screens show for `CCC1CCCCN1C(=O)CSc1nc(N)c(NC(=O)c2ccc(OC)c(OC)c2)c(=O)[nH]1` (stereo not given)?
GLS inh: -12%; JMJD2A Tudor: -14%; G9a inh: 50µM*; HP1b chromo inh: 31%; BAZ2B block: 11%; L3MBTL1 inh: -1%

How did CC1(C)S[C@@H]2[C@H](NC(=O)Cc3ccccc3)C(=O)N2[C@@H]1C(=O)O do in these assays?
GLS inh: 13µM*; G9a inh: 25%[59 µM]

Results for CCc1ccc2c(c1)C(C)=CC(C)(C)N2 ?
GLS inh: 15%; JMJD2A Tudor: inconclusive; G9a inh: inconclusive; HP1b chromo inh: -24%; BAZ2B block: inconclusive

How did Oc1ccc2ccccc2c1CN1CCCC1 do in these assays?
GLS inh: -29%; JMJD2A Tudor: 2%; G9a inh: 6.3µM*; HP1b chromo inh: 8%; BAZ2B block: -20%; L3MBTL1 inh: -7%

How did Cc1ccc2c(nc3s/c(=C\c4ccc(-c5ccccc5C(=O)O)o4)c(=O)n32)c1C do in these assays?
GLS inh: inconclusive; JMJD2A Tudor: inconclusive; G9a inh: 18µM*; HP1b chromo inh: -18%; BAZ2B block: 56µM*

How did O=C(O)Cc1cccc(=O)c(O)c1C(=O)O do in these assays?
GLS inh: 2.2µM*; JMJD2A Tudor: 1.1µM*; HP1b chromo inh: 40µM*

Results for Cc1ccc(C)c2c1c1ccccc1n2C ?
GLS inh: 6%; JMJD2A Tudor: 7%; HP1b chromo inh: 33%; BAZ2B block: -4%; L3MBTL1 inh: 10%

How did COc1ccc(C(=O)NCC(c2ccco2)S(=O)(=O)c2cccs2)cc1 (stereo not given) do in these assays?
GLS inh: 3%; JMJD2A Tudor: -8%; G9a inh: 6%[59 µM]; HP1b chromo inh: 22%; BAZ2B block: inconclusive

How did O=C(CN1C(=O)C2(SCC(=O)N2c2cccc(Cl)c2)c2ccccc21)NC1CCCCC1 (stereo not given) do in these assays?
GLS inh: -11%; JMJD2A Tudor: -16%; G9a inh: 0%[59 µM]; HP1b chromo inh: 25%; BAZ2B block: 4%[57.1 µM]

What do the screens show for `CCOC(=O)c1ccc(NC(=O)CSc2nccn2-c2ccc(OCC)cc2)cc1`?
GLS inh: -8%; JMJD2A Tudor: -29%; G9a inh: inconclusive; HP1b chromo inh: -9%; BAZ2B block: inconclusive

Results for Cn1cnnc1SC1CCCCC1NS(=O)(=O)c1ccc(Cl)cc1 (stereo not given) ?
GLS inh: 0%; JMJD2A Tudor: -9%; G9a inh: 13µM*; HP1b chromo inh: 22%; BAZ2B block: inconclusive; L3MBTL1 inh: 5%

What do the screens show for `Cc1cc(N)ccc1S(C)(=O)=O`?
GLS inh: 2%; JMJD2A Tudor: 15%; G9a inh: 2%[59 µM]; HP1b chromo inh: 47%; BAZ2B block: -20%; L3MBTL1 inh: 4.5µM*

How did O=C(O)CCc1ccc(-c2ccc(F)cc2)n1CC(=O)O do in these assays?
GLS inh: 5%; JMJD2A Tudor: -29%; G9a inh: 45µM*; HP1b chromo inh: 21%; BAZ2B block: -2%; L3MBTL1 inh: -15%

Results for Cc1ccc(-c2nc(C(=O)NCc3ccccc3Cl)c3n2CCCCC3)cc1 ?
GLS inh: -6%; JMJD2A Tudor: -18%; G9a inh: -9%[59 µM]; HP1b chromo inh: -5%; BAZ2B block: -32%

What do the screens show for `Cc1ccc(OCCCCCCN2CCNCC2)c(Br)c1`?
GLS inh: 4%; JMJD2A Tudor: -27%; HP1b chromo inh: -2%
